# ST2 inh – IL1RL1 inhibition | Q01638 | AlphaLISA ST2-Fc/biotin-IL-33 interaction, 1 h | inhibition, % for hits at 17 µM | 2.3% of 78,000 active | AID 1259354; in the data active = inhibition above about 30%
# Target sequence (Q01638 whole entry, looked up): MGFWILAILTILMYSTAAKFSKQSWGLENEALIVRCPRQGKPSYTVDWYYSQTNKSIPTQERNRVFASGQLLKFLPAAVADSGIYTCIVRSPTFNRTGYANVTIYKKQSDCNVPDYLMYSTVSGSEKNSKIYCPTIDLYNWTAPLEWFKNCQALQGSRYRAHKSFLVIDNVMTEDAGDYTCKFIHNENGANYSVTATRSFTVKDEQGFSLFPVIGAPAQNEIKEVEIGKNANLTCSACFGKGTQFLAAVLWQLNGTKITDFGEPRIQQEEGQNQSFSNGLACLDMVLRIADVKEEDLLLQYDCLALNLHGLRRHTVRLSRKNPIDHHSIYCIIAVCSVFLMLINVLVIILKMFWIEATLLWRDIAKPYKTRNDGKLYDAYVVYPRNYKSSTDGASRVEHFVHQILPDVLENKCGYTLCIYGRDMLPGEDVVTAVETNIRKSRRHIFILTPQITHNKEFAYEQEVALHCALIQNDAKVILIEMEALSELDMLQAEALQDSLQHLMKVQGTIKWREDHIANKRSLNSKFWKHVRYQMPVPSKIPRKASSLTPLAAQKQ
# Starred values were filed as active, the others as inactive; i = inactive. The full list was thinned out, with hits kept by preference.
SMILES,ST2 inh
O=C(NC1CCCCC1)N1Cc2[nH]cnc2C[C@H]1c1nc(-c2ccc3ccccc3c2)no1,i
CCCC(=O)N(c1ccc(C(C)C)cc1)C1C=CS(=O)(=O)C1 (stereo not given),i
CC(C)CN(CCNC(=O)c1cc(-c2ccncc2)nc2ccccc12)CC(C)C,i
COc1cc(Br)c(/C=C2\C(=O)N(c3ccccc3)N=C2C)cc1OC,i
CC(=O)N1N=C(c2ccc(Cl)c(Cl)c2)OC12CCCC2,i
CC(=O)c1ccc(NC(=O)O[C@@H]2CO[C@H]3[C@@H]2OC[C@@H]3NC(=O)NC2CCCCC2)cc1,i
Cc1noc2nc(C3CC3)cc(C(=O)N3[C@@H]4CC[C@H]3CN(C)C(=O)C4)c12,i
COc1ccccc1N=C1C(=O)Nc2ccccc21,i
O=C(COc1ccc2ccccc2c1)Nc1nc2ccccc2s1,i
Cn1c2c(c(=O)n(C)c1=O)C(c1cccc(F)c1)C1=C(N2)c2ccccc2C1=O (stereo not given),i
COCc1c(C(=O)NCc2ccc3c(c2)CCCN3C)cnn1-c1ncc(C)c(-c2cccs2)n1,39%*
CC1(C)OC2c3ccccc3OC3(C)CCC1CC23 (stereo not given),i
COc1ccc(Cc2nnc(Nc3ccc(C(C)C)cc3)[nH]c2=O)cc1,i
COc1ccc(NC(=O)N2C[C@@H]3C[C@H](C2)c2ccc(NS(=O)(=O)c4cccc(F)c4)c(=O)n2C3)cc1,i
COc1cccc(OCCOc2ccc(/C=C3\C(=O)NN(c4ccccc4)C3=O)cc2)c1,i
O=c1/c(=C/c2ccccc2F)sc2nc3ccccc3n12,i
CC1=C[C@@H](CNC(=O)c2ccccc2)[C@H](C(C)C)C[C@H]1CC(=O)O,i
CC1=NN(c2ccccc2)C(=O)/C1=C/c1cccc(Br)c1,i
Cc1ncc2c(c1CNS(=O)(=O)N(C)C)CCN(C(=O)Cc1c(F)ccc(F)c1F)C2,i
O=C(Cn1nnnc1CN1CCCCCC1)NCCC1COc2ccccc2O1 (stereo not given),i
CC(=O)c1ccccc1-c1cccc(C(=O)NC(C)C)c1,i
Cc1cccc(OCCCN2CCCC2)c1,i
Cc1cc([N+](=O)[O-])nn1C(=O)Cc1ccccc1,i
CCOC(=O)c1cccc(NC(=O)N[C@H]2CO[C@H]3[C@@H]2OC[C@H]3OC(=O)Nc2ccccc2)c1,i
CCCn1ncc(CN2CCCC(C(=O)Nc3ccccc3-c3ccc(OC)cc3)C2)c1C (stereo not given),i
SMILES,ST2 inh
Nc1cc(C(=O)O)ccc1NC1CCCCC1,31%*
O=C(c1sc2cc([N+](=O)[O-])ccc2c1Cl)N1CCOCC1,i
CC(C)c1cc(C(=O)N2CC(c3ccncc3)C2)on1,i
CCN(CC)c1ccc(C=Nc2ccc([N+](=O)[O-])cc2OC)c(O)c1,i
O=C(c1cn(C2CCCCC2)nn1)N(Cc1ccccn1)CC1CCCO1 (stereo not given),i
O=[N+]([O-])c1ccc(-c2nc3ccccc3o2)cc1,i
O=C(CC1(c2ccccc2Cl)CC(=O)N(C2CCCC2)C1=O)N1CCCCC1c1cccnc1 (stereo not given),i
Nc1sc2c(c1C(=O)NC1CCCCC1)CCCC2,i
COc1ccc(N2CCN(C(=O)Cc3c(C(=O)O)[nH]c4ccc(Cl)cc34)CC2)cc1,i
Cc1cc(=O)c2c([nH]1)C(O)=C(CN(C)C)C(=O)C2=O,43%*
O=C(CCS(=O)(=O)c1cccs1)Nc1ccc(F)c(F)c1,i
CCCN(CCC)c1ncc(C(=O)OC)c2ccccc12,i
Cc1ccc(C(=O)N2CCc3c(c(C(=O)N4CCNC(=O)C4)nn3CCCc3ccccc3)C2)s1,30%*
Cc1ccc(C)c(C2=C/C(=C3/c4ccccc4-c4ncccc43)C(=O)O2)c1,43%*
CC1=C(C#N)C(=O)NC(=O)/C1=C\c1ccc(-c2cc(C)c(C)cc2[N+](=O)[O-])o1,34%*
CC(C)(C)c1ccc(OCC(O)CN2CCCC2)cc1 (stereo not given),i
Cc1ccc2[nH]c(C(=O)N3CCCC3c3cc(C)no3)c(C)c2c1 (stereo not given),i
Oc1cc(O)cc(/C=C/c2ccc(O)c(O)c2)c1,33%*
CC(C)CNC(=O)c1cc2n(n1)C(C(F)(F)F)CC(c1ccc(Cl)c(Cl)c1)N2 (stereo not given),i
CN1CCCN(Cc2ccsc2)CC1,i
CCOc1ccc(C2C(C(=O)OC)=C(N)OC3=C2C(=O)CC(c2ccccc2)C3)cc1 (stereo not given),i
O=C(c1ccc(OC2CCN(Cc3ccccn3)CC2)cc1)N1CCN(C2CCCC2)CC1,i
CC1CCCC[C@H]2C(=O)C=C[C@H](O)[C@@H]2CC(=O)O1 (stereo not given in full),46%*
O=C(NC1CCCC1)C1CCC(CNS(=O)(=O)c2cccc3nsnc23)CC1 (stereo not given),i
C(=Nc1cc(-c2ccccc2)nn1-c1ccccc1)c1cccnc1,33%*
SMILES,ST2 inh
COc1ccc(Oc2ccc(N)cc2)cc1,39%*
COc1ccc(C(=O)Nc2cc(OC)cc(OC)c2)cc1,i
CCc1ccc(OCC(=O)Nc2ccc(N3CCN(C(C)=O)CC3)cc2)cc1,i
CC(=O)c1cccc(NS(=O)(=O)c2ccc3[nH]c(=O)sc3c2)c1,i
O=C(Cn1cnc2ccccc2c1=O)Nc1ccc(C(=O)O)cc1,i
O=C(CCCCCN1C(=O)c2ccccc2C1=O)Nc1cccc(C(F)(F)F)c1,i
COc1cccc(C2CCN2C(=O)Nc2n[nH]c(CCc3ccccc3)n2)c1 (stereo not given),i
CC(=O)c1ccc(CN(C)Cc2cccc3cnccc23)cc1,i
CCOc1cc(-c2ccc(O)cc2)cc(=O)c2c(C)oc(C)c12,i
O=C1OC(c2cccc(I)c2)=N/C1=C\c1ccc(Br)cc1,i
COc1ccccc1NS(=O)(=O)c1ccc2[nH]c(=O)sc2c1,i
COc1ccc2nc(SC(=O)c3ccccc3)nc(C)c2c1,43%*
COc1ccc(Nc2c(-c3ccccn3)nc3ccc(Br)cn23)cc1,i
Cc1cnc(C)c(-c2ccc3c(c2)CC(CNC(=O)C2(c4ccc(Cl)cc4)CC2)O3)n1 (stereo not given),i
N=c1c2c3c(sc2ncn1Cc1ccccc1)CCCC3,i
O=C1c2ccccc2C(=O)N1CN(C(=O)c1ccccc1)c1ccc(F)cc1,77%*
Cc1cc2c(cc1S(=O)(=O)N1CCC(C(=O)Nc3nccs3)CC1)OCC(=O)N2,i
COc1ccc(OC)c(/C=C2\N=C(c3ccc(OC)c([N+](=O)[O-])c3)OC2=O)c1,i
COc1ccc(-c2csc(/C(C#N)=C\c3ccc(OC)o3)n2)cc1,49%*
Cc1ccc2c(c1)N(C(C)C(=O)NCCN1CCOCC1)C(=O)CO2 (stereo not given),i
CCCCNC(=O)C1CCC(Cn2c(=O)c3sccc3n(CC(N)=O)c2=O)CC1 (stereo not given),i
CCCCOC(=O)Nc1ccc(OC)cc1[N+](=O)[O-],47%*
COc1cc(/C=C2/SC(=Nc3ccccc3)NC2=O)ccc1O,38%*
COc1ccc(-c2cc(-c3ccccc3)nc(=O)[nH]2)cc1,i
CN(C(=O)CCC(=O)O)c1ccccc1C(=O)O,i
Cc1ccc(NC(=O)c2ccccc2C)cc1OCc1cc(=O)n2cccc(C)c2n1,33%*
COc1cc(N/C=C(\C#N)c2nc(-c3cc4ccccc4oc3=O)cs2)c(OC)cc1Cl,i
CCOc1ccc(N=C2C(=O)N(CN3CCN(c4ccccc4)CC3)c3ccccc32)cc1,i
O=C(Cn1c(=O)n(-c2ccccc2)c(=O)c2sccc21)NC1CCCC1,i
COc1ccc(C2C3=C(CC(C)(C)CC3=O)Nc3nc(SCc4ccccc4)nn32)cc1 (stereo not given),i
